# Where two headings read alike, the source gives them in different places.
# What was measured:
# MARK3 = settings: read-out: apparent Kd, n = 1
# MARK4 = settings: read-out: apparent Kd, n = 1
# [1] = compound concentrations:100 nM and 1000 nM (sheet 'Lestaurtinib' of Supplementary Table 1),run:Lestaurtinib_02473_R3,Plate:MR010
# [2] = compound concentrations:100 nM and 1000 nM (sheet 'Lestaurtinib' of Supplementary Table 1),run:Lestaurtinib_02482_R2,Plate:MR011
# [3] = compound concentrations:100 nM and 1000 nM (sheet 'Lestaurtinib' of Supplementary Table 1),run:Lestaurtinib_02482_R3,Plate:MR011
# [4] = compound concentrations:100 nM and 1000 nM (sheet 'Lestaurtinib' of Supplementary Table 1),run:Lestaurtinib_02487_R1,Plate:MR012
# [5] = compound concentrations:100 nM and 1000 nM (sheet 'Lestaurtinib' of Supplementary Table 1),run:Lestaurtinib_02487_R2,Plate:MR012
# [6] = compound concentrations:100 nM and 1000 nM (sheet 'Lestaurtinib' of Supplementary Table 1),run:Lestaurtinib_02496_R2,Plate:MR013
# [7] = compound concentrations:100 nM and 1000 nM (sheet 'Lestaurtinib' of Supplementary Table 1),run:Lestaurtinib_02496_R3,Plate:MR013
# [8] = compound concentrations:100 nM and 1000 nM (sheet 'Lestaurtinib' of Supplementary Table 1),run:Lestaurtinib_02566_R1,Plate:MR014
# [9] = compound concentrations:100 nM and 1000 nM (sheet 'Lestaurtinib' of Supplementary Table 1),run:Lestaurtinib_02572_R1,Plate:MR015
# [10] = compound concentrations:100 nM and 1000 nM (sheet 'Lestaurtinib' of Supplementary Table 1),run:Lestaurtinib_02577_R1,Plate:MR016
# [11] = compound concentrations:100 nM and 1000 nM (sheet 'Lestaurtinib' of Supplementary Table 1),run:Lestaurtinib_02577_R3,Plate:MR016
# [12] = compound concentrations:100 nM and 1000 nM (sheet 'Lestaurtinib' of Supplementary Table 1),run:Lestaurtinib_02584_R3,Plate:MR017
# [13] = compound concentrations:100 nM and 1000 nM (sheet 'Lestaurtinib' of Supplementary Table 1),run:Lestaurtinib_02606_R3,Plate:MR019
# [14] = compound concentrations:100 nM and 1000 nM (sheet 'Lestaurtinib' of Supplementary Table 1),run:Lestaurtinib_02624_R2,Plate:MR020
substance,measurement,setting,value
Lestaurtinib,potency estimated from few doses,"MARK3; compound concentrations:100 nM and 1000 nM (sheet 'Lestaurtinib' of Supplementary Table 1),run:Lestaurtinib_02443_R3,Plate:MR009",0.217 µM
same,potency estimated from few doses,MARK3; [1],0.0985 µM
same,potency estimated from few doses,MARK3; [2],0.158 µM
same,potency estimated from few doses,MARK3; [3],0.14 µM
same,potency estimated from few doses,MARK3; [4],0.153 µM
same,potency estimated from few doses,MARK3; [5],0.2 µM
same,potency estimated from few doses,"MARK3; compound concentrations:100 nM and 1000 nM (sheet 'Lestaurtinib' of Supplementary Table 1),run:Lestaurtinib_02487_R3,Plate:MR012",0.172 µM
same,potency estimated from few doses,MARK3; [6],0.153 µM
same,potency estimated from few doses,MARK3; [7],0.146 µM
same,potency estimated from few doses,MARK3; [8],0.14 µM
same,potency estimated from few doses,MARK3; [9],0.14 µM
same,potency estimated from few doses,"MARK3; compound concentrations:100 nM and 1000 nM (sheet 'Lestaurtinib' of Supplementary Table 1),run:Lestaurtinib_02572_R2,Plate:MR015",0.162 µM
same,potency estimated from few doses,MARK3; [10],0.158 µM
same,potency estimated from few doses,"MARK3; compound concentrations:100 nM and 1000 nM (sheet 'Lestaurtinib' of Supplementary Table 1),run:Lestaurtinib_02577_R2,Plate:MR016",0.224 µM
same,potency estimated from few doses,MARK3; [11],0.259 µM
same,potency estimated from few doses,MARK3; [12],0.211 µM
same,potency estimated from few doses,"MARK3; compound concentrations:100 nM and 1000 nM (sheet 'Lestaurtinib' of Supplementary Table 1),run:Lestaurtinib_02601_R2,Plate:MR018",0.184 µM
same,potency estimated from few doses,"MARK3; compound concentrations:100 nM and 1000 nM (sheet 'Lestaurtinib' of Supplementary Table 1),run:Lestaurtinib_02606_R2,Plate:MR019",0.131 µM
same,potency estimated from few doses,MARK3; [13],0.162 µM
same,potency estimated from few doses,"MARK3; compound concentrations:100 nM and 1000 nM (sheet 'Lestaurtinib' of Supplementary Table 1),run:Lestaurtinib_02624_R1,Plate:MR020",0.146 µM
same,potency estimated from few doses,MARK3; [14],0.143 µM
same,potency estimated from few doses,"MARK3; compound concentrations:100 nM and 1000 nM (sheet 'Lestaurtinib' of Supplementary Table 1),run:Lestaurtinib_02724_R1,Plate:MR021",0.157 µM
same,potency estimated from few doses,"MARK3; compound concentrations:100 nM and 1000 nM (sheet 'Lestaurtinib' of Supplementary Table 1),run:Lestaurtinib_02724_R2,Plate:MR021",0.18 µM
same,potency estimated from few doses,"MARK3; compound concentrations:100 nM and 1000 nM (sheet 'Lestaurtinib' of Supplementary Table 1),run:Lestaurtinib_02724_R3,Plate:MR021",0.163 µM
same,potency estimated from few doses,"MARK3; compound concentrations:100 nM and 1000 nM (sheet 'Lestaurtinib' of Supplementary Table 1),run:Lestaurtinib_02752_R3,Plate:MR025",0.189 µM
same,potency estimated from few doses,"MARK3; compound concentrations:100 nM and 1000 nM (sheet 'Lestaurtinib' of Supplementary Table 1),run:Lestaurtinib_02765_R3,Plate:MR026",0.143 µM
same,potency estimated from few doses,"MARK3; compound concentrations:100 nM and 1000 nM (sheet 'Lestaurtinib' of Supplementary Table 1),run:Lestaurtinib_02766_R3,Plate:MR027",0.137 µM
same,potency estimated from few doses,"MARK3; compound concentrations:100 nM and 1000 nM (sheet 'Lestaurtinib' of Supplementary Table 1),run:Lestaurtinib_02768_R3,Plate:MR028",0.136 µM
same,potency estimated from few doses,"MARK3; compound concentrations:100 nM and 1000 nM (sheet 'Lestaurtinib' of Supplementary Table 1),run:Lestaurtinib_02795_R1,Plate:MR022",0.154 µM
same,potency estimated from few doses,"MARK3; compound concentrations:100 nM and 1000 nM (sheet 'Lestaurtinib' of Supplementary Table 1),run:Lestaurtinib_02795_R2,Plate:MR022",0.141 µM
same,potency estimated from few doses,"MARK3; compound concentrations:100 nM and 1000 nM (sheet 'Lestaurtinib' of Supplementary Table 1),run:Lestaurtinib_02795_R3,Plate:MR022",0.268 µM
same,potency estimated from few doses,"MARK3; compound concentrations:100 nM and 1000 nM (sheet 'Lestaurtinib' of Supplementary Table 1),run:Lestaurtinib_02896_R1,Plate:MR030",0.142 µM
same,potency estimated from few doses,"MARK3; compound concentrations:100 nM and 1000 nM (sheet 'Lestaurtinib' of Supplementary Table 1),run:Lestaurtinib_02896_R3,Plate:MR030",0.159 µM
same,potency estimated from few doses,"MARK3; compound concentrations:100 nM and 1000 nM (sheet 'Lestaurtinib' of Supplementary Table 1),run:Lestaurtinib_03172_R1,Plate:MR031",0.161 µM
same,potency estimated from few doses,"MARK3; compound concentrations:100 nM and 1000 nM (sheet 'Lestaurtinib' of Supplementary Table 1),run:Lestaurtinib_03172_R2,Plate:MR031",0.207 µM
same,potency estimated from few doses,"MARK3; compound concentrations:100 nM and 1000 nM (sheet 'Lestaurtinib' of Supplementary Table 1),run:Lestaurtinib_03172_R3,Plate:MR031",0.146 µM
same,potency estimated from few doses,"MARK3; compound concentrations:100 nM and 1000 nM (sheet 'Lestaurtinib' of Supplementary Table 1),run:Lestaurtinib_03260_R1,Plate:MR033",0.381 µM
same,potency estimated from few doses,"MARK3; compound concentrations:100 nM and 1000 nM (sheet 'Lestaurtinib' of Supplementary Table 1),run:Lestaurtinib_03260_R2,Plate:MR033",0.379 µM
same,potency estimated from few doses,"MARK3; compound concentrations:100 nM and 1000 nM (sheet 'Lestaurtinib' of Supplementary Table 1),run:Lestaurtinib_03260_R3,Plate:MR033",0.184 µM
same,potency estimated from few doses,"MARK4; compound concentrations:100 nM and 1000 nM (sheet 'Lestaurtinib' of Supplementary Table 1),run:Lestaurtinib_02339_R2,Plate:MR001",0.165 µM
same,potency estimated from few doses,"MARK4; compound concentrations:100 nM and 1000 nM (sheet 'Lestaurtinib' of Supplementary Table 1),run:Lestaurtinib_02339_R3,Plate:MR001",0.385 µM
same,potency estimated from few doses,"MARK4; compound concentrations:100 nM and 1000 nM (sheet 'Lestaurtinib' of Supplementary Table 1),run:Lestaurtinib_02364_R1,Plate:MR002",0.073 µM
same,potency estimated from few doses,"MARK4; compound concentrations:100 nM and 1000 nM (sheet 'Lestaurtinib' of Supplementary Table 1),run:Lestaurtinib_02367_R2,Plate:MR003",0.0797 µM
same,potency estimated from few doses,"MARK4; compound concentrations:100 nM and 1000 nM (sheet 'Lestaurtinib' of Supplementary Table 1),run:Lestaurtinib_02367_R3,Plate:MR003",0.0851 µM
same,potency estimated from few doses,"MARK4; compound concentrations:100 nM and 1000 nM (sheet 'Lestaurtinib' of Supplementary Table 1),run:Lestaurtinib_02381_R3,Plate:MR004",0.209 µM
same,potency estimated from few doses,"MARK4; compound concentrations:100 nM and 1000 nM (sheet 'Lestaurtinib' of Supplementary Table 1),run:Lestaurtinib_02422_R1,Plate:MR006",0.0748 µM
same,potency estimated from few doses,"MARK4; compound concentrations:100 nM and 1000 nM (sheet 'Lestaurtinib' of Supplementary Table 1),run:Lestaurtinib_02422_R3,Plate:MR006",0.0864 µM
same,potency estimated from few doses,"MARK4; compound concentrations:100 nM and 1000 nM (sheet 'Lestaurtinib' of Supplementary Table 1),run:Lestaurtinib_02437_R1,Plate:MR007",0.974 µM
same,potency estimated from few doses,"MARK4; compound concentrations:100 nM and 1000 nM (sheet 'Lestaurtinib' of Supplementary Table 1),run:Lestaurtinib_02438_R3,Plate:MR008",0.0831 µM
same,potency estimated from few doses,"MARK4; compound concentrations:100 nM and 1000 nM (sheet 'Lestaurtinib' of Supplementary Table 1),run:Lestaurtinib_02443_R2,Plate:MR009",0.0934 µM
same,potency estimated from few doses,"MARK4; compound concentrations:100 nM and 1000 nM (sheet 'Lestaurtinib' of Supplementary Table 1),run:Lestaurtinib_02473_R1,Plate:MR010",0.0845 µM
same,potency estimated from few doses,MARK4; [1],0.0597 µM
same,potency estimated from few doses,MARK4; [2],0.0864 µM
same,potency estimated from few doses,MARK4; [3],0.0839 µM
same,potency estimated from few doses,MARK4; [4],0.703 µM
same,potency estimated from few doses,MARK4; [5],0.162 µM
same,potency estimated from few doses,MARK4; [6],0.0839 µM
same,potency estimated from few doses,MARK4; [7],0.668 µM
same,potency estimated from few doses,MARK4; [8],0.708 µM
same,potency estimated from few doses,"MARK4; compound concentrations:100 nM and 1000 nM (sheet 'Lestaurtinib' of Supplementary Table 1),run:Lestaurtinib_02566_R2,Plate:MR014",0.0368 µM
same,potency estimated from few doses,"MARK4; compound concentrations:100 nM and 1000 nM (sheet 'Lestaurtinib' of Supplementary Table 1),run:Lestaurtinib_02566_R3,Plate:MR014",0.497 µM
same,potency estimated from few doses,MARK4; [9],0.115 µM
same,potency estimated from few doses,MARK4; [10],0.141 µM
same,potency estimated from few doses,MARK4; [11],0.199 µM
same,potency estimated from few doses,"MARK4; compound concentrations:100 nM and 1000 nM (sheet 'Lestaurtinib' of Supplementary Table 1),run:Lestaurtinib_02584_R1,Plate:MR017",0.0855 µM
same,potency estimated from few doses,"MARK4; compound concentrations:100 nM and 1000 nM (sheet 'Lestaurtinib' of Supplementary Table 1),run:Lestaurtinib_02584_R2,Plate:MR017",0.0747 µM
same,potency estimated from few doses,MARK4; [12],0.0801 µM
same,potency estimated from few doses,"MARK4; compound concentrations:100 nM and 1000 nM (sheet 'Lestaurtinib' of Supplementary Table 1),run:Lestaurtinib_02601_R1,Plate:MR018",0.0909 µM
same,potency estimated from few doses,"MARK4; compound concentrations:100 nM and 1000 nM (sheet 'Lestaurtinib' of Supplementary Table 1),run:Lestaurtinib_02601_R3,Plate:MR018",0.0934 µM
same,potency estimated from few doses,MARK4; [13],0.115 µM
same,potency estimated from few doses,MARK4; [14],0.0843 µM
same,potency estimated from few doses,"MARK4; compound concentrations:100 nM and 1000 nM (sheet 'Lestaurtinib' of Supplementary Table 1),run:Lestaurtinib_02624_R3,Plate:MR020",0.0784 µM
